Laboratory results from PubChem BioAssay AID488890 (Southern Research Specialized Biocontainment Screening …, 2010).
In all, about 320,000 compounds went through this assay and about 1,300 (0.41%) were called active. Inconclusive results (about 3%) are left out. The rule behind the calls is not given here. These entries were drawn from the full list. Potency and affinity values are given separately.

Assay: growth inhibition of non-replicating M. tuberculosis (AID 488890);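 note: plate controls were DMSO cells for no effect and high antibiotic wells for full effect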
Settings: Mycobacterium tuberculosis non-replicating, at 25 µM, stronger effect = higher value

Structure (SMILES) | inhibition [%]
Cc1cc(C)n2[nH]c(=O)c(N=Nc3ccc(S(N)(=O)=O)cc3)c2n1 | -1.74
COc1cccc(N=Nc2c(=O)[nH]n3c(C)cc(C)nc23)c1 | 65.1
Cc1cc(C(F)(F)F)n2[nH]c(=O)c(N=Nc3ccccc3)c2n1 | -0.96
Cc1cc(C)n2[nH]c(=O)c(N=Nc3ccccc3)c2n1 | -9.77
Cc1ccc(NC(=O)OCCNC(=O)OC(C)C)cc1 | 13.6
C/C(=C/C(=O)O)C(=O)Nc1cccc(C(F)(F)F)c1 | 37.8
CC(=O)Nc1ccc(/C=C/c2ccc3c([N+](=O)[O-])cccc3n2)cc1 | 10.1
COc1cc(/C=C/c2ccc3cccc([N+](=O)[O-])c3n2)ccc1OCC(=O)O | 31.6
CN1/C(=C\C(=O)COC(=O)c2ccco2)C(C)(C)c2ccccc21 | 64.9
CN1/C(=C\C(=O)COC(=O)CN2C(=O)C3CC=CCC3C2=O)C(C)(C)c2ccccc21 (stereo unspecified) | 19.7
CN1/C(=C\C(=O)COc2ccc3c(c2)OCO3)C(C)(C)c2ccccc21 | 43
CN1/C(=C\C(=O)COC(=O)c2ccc(O)cc2)C(C)(C)c2ccccc21 | 57.9
COC(=O)c1ccccc1NC(=O)COc1ccc2c(c1)OCO2 | 70.5
O=C(N/N=C/c1c[nH]c2ccccc12)C1CC(=O)N(c2ccccc2)C1 (stereo unspecified) | 12.1
Cc1cc(C(=O)COC(=O)c2cccnc2Cl)c(C)n1C | 7.66
Cc1cc(C(=O)COc2ccc(F)cc2Br)c(C)n1C | 11.3
CCN(CC)c1ccc2c(Cl)cc(=O)oc2c1 | 11.8
CCN(CC)c1ccc2c(C)c(Cl)c(=O)oc2c1 | 2.25
Cc1cc(C)cc(OCC(=O)Nc2cccc(S(=O)(=O)NC3=NCCC3)c2)c1 | 5.82
O=C(CNC(=O)c1ccccc1)N/N=C/c1cc(Br)ccc1O | 38.3
COC(=O)N/N=C/c1cc(Br)ccc1O | 27.7
O=C(CNC(=O)c1ccccc1Br)N/N=C/c1cc(Br)ccc1O | 17.8
O=C(N/N=C/c1cc(Br)ccc1O)c1ccncc1 | 63.8

Structure (SMILES) | inhibition [%]
O=C(N/N=C/c1cc(Br)ccc1O)Nc1ccccc1 | 14.3
Oc1ccc(Br)cc1/C=N/NC(=S)NCCc1ccccc1 | 45.2
COc1cccc(-c2nc(CS(=O)(=O)CC(=O)NCCCN3CCN(C)CC3)c(C)o2)c1 | -1.26
C/C(=N\N=C1\NC(=O)C(CC(=O)Nc2ccc(C)c(Cl)c2)S1)C(C)(C)C (stereo unspecified) | 38.8
CCCn1c2c(c(O)c(C(=O)Nc3ccc(OC)cc3)c1=O)CCCC2 | 11.5
CC1(C(=O)NC(=S)N(CCC#N)Cc2cccnc2)CC1(Cl)Cl (stereo unspecified) | 12.4
Cc1ccc(NC(=O)COC(=O)CC2CC3CCC2C3)cc1S(=O)(=O)N1CCOCC1 (stereo unspecified) | 9.66
COC(=O)CCN1CCN(S(=O)(=O)c2ccccc2Br)CC1 | -21.4
O=[N+]([O-])c1ccccc1/C=N/Nc1nc(N2CCCC2)nc(N2CCCC2)n1 | 18.8
COc1ccccc1/C=N/Nc1nc(C)cc(C)n1 | 20.8
COc1ccc(/C=N/Nc2cc(C)nc(N3CCOCC3)n2)c(OC)c1 | -23.5
COc1ccc(OC)c(/C=N/Nc2cc(C)nc(N3CCOCC3)n2)c1 | 8.92
Cc1cc(N/N=C/c2ccc(O)cc2O)nc(N2CCOCC2)n1 | 6.6
Cc1cc(N/N=C/c2ccc(O)cc2O)nc(-c2ccccc2O)n1 | 0.04
COc1ccccc1/C=N/Nc1cc(C)nc(N2CCOCC2)n1 | 8.69
Cc1cc(C)n(-c2ccccc2[N+](=O)[O-])n1 | 24.1
O=C(CSc1ncccc1C(=O)O)NC1CCCCCCC1 | -1.94
Cc1cc(C)c(C)c(S(=O)(=O)NC(C(=O)O)C(C)C)c1C (stereo unspecified) | -1.77
Cc1cc(C)c(NC(=S)N2CCC(N(C)CC3CCCO3)CC2)c(C)c1 (stereo unspecified) | -2.45
O=C(C[n+]1cccc(Br)c1)c1ccc(-c2ccccc2)cc1 | 31.7
CCCc1cc(C(=O)N2CCCC(N3CCN(c4ccccc4C)CC3)C2)n(C)n1 (stereo unspecified) | 8.14
COc1ccccc1C(=O)NCCC(=O)Nc1ccc(S(=O)(=O)N2CCC(C)CC2)cc1 | 27.4
Cc1ccc(NC(=O)CSc2nnc(-c3ccco3)o2)cc1 | 27.5

Structure (SMILES) | inhibition [%]
CCNC(=O)CCSc1nnc(-c2ccco2)o1 | -8.15
CC(=O)Nc1ccc(C(=O)CSc2nnc(Cc3ccccc3)o2)cc1 | 38.2
Cc1cccc(C)c1NC(=O)CSc1nnc(Cc2ccccc2)o1 | -8.32
Cc1ccc(NC(=O)CCSc2nnc(C)o2)cc1 | 9.37
Cc1ccc(NC(=O)CSc2nnc(Cc3ccccc3)o2)c(C)c1 | 79.6
O=C(CN1CCN(CCN2C(=O)c3cccc4cccc(c34)C2=O)CC1)c1ccc(F)cc1 | 79.3
Cc1ccc(NC(=O)C2=NNC(=O)CC2)cc1S(=O)(=O)Nc1ccc(SC(F)F)cc1 | 6.44
CC1CN(S(=O)(=O)c2cccc(C(=O)OCC(=O)N3CCCCCC3)c2)CC(C)O1 (stereo unspecified) | -8.29
COc1ccc2c(c1OC)C(=O)N(c1cccc(C)c1)C2 | -2.97
O=C(O)Cn1c(SCCOc2ccc(Cl)cc2)nc2ccccc21 | 1.68
COc1cc(C)c(Cl)cc1S(=O)(=O)NCc1ccccn1 | -0.9
O=c1c2[nH]c3ccc(Br)cc3c2ncn1Cc1ccncc1 | -8.92
CCOC(=O)c1c(NC(=O)C2Cc3ccccc3C(=O)O2)sc2c1CCCC2 (stereo unspecified) | -2.64
Cc1ccc(OCC(O)CN2CCN(c3ccccn3)CC2)c(C)c1 (stereo unspecified) | 41.5
Cc1ccc(NC(=O)C2CCCN2C(=O)Oc2ccccc2)c(C)c1 (stereo unspecified) | -3.45
COc1ccc(-c2ccc(CNCc3ccccn3)o2)cc1Cl | 78.7
Cc1c(Cl)cccc1NC(=O)NCc1ccccn1 | -10.1
Cc1c(C(=O)NCc2ccccn2)oc2c(Cl)cccc12 | 15.1
Clc1ccc(-c2ccc(CNCC3CCCO3)o2)cc1 (stereo unspecified) | 72.6
O=C(NCc1ccccn1)Nc1ccc(F)c(Cl)c1 | -1.66
O=C(Nc1nccs1)c1ccc(-c2ccc(F)c(Cl)c2)o1 | 29.7
O=C(NCc1ccccn1)c1cc(-c2ccc(Cl)cc2)oc1C(F)(F)F | 10.7
Clc1cccc(-c2ccc(CNCCCN3CCOCC3)o2)c1 | -19.7

Structure (SMILES) | inhibition [%]
O=C1NCCN/C1=C\C(=O)c1cccc(Br)c1 | -1.75
CC1=C(C(=O)OC(C)C)C(c2coc3ccccc3c2=O)C2=C(CCCC2=O)N1 (stereo unspecified) | 21.4
CCOc1ccccc1OCC(=O)OCc1csc(CC(=O)Nc2ccccc2C)n1 | 37.2
COc1ccc(NC(=O)CSc2nc3ccsc3c(=O)n2CCCCCC(=O)O)cc1 | -12.1
O=C(c1ccc2c(c1)OCO2)N1CCC2(CC1)Oc1ccc(F)cc1C(=O)C21CC(c2ccccc2)=NO1 (stereo unspecified) | 42.7
COc1cc(C(C)=O)ccc1OCC(=O)NCC1(N2CCCCC2)CCCCC1 | 23.8
O=C(CCc1c[nH]c2ccccc12)N[C@@H](Cc1c[nH]c2ccc(O)cc12)C(=O)O | -12.9
O=S(=O)(NCC(c1cccnc1)N1CCN(c2ccccc2)CC1)c1cccs1 (stereo unspecified) | 44.5
O=C1CC(N2CCN(c3ccccc3)CC2)C(=O)N1c1ccc(Cl)cc1 (stereo unspecified) | 58.5
Fc1ccc(-c2ccc(CNCc3ccccn3)o2)cc1 | 74.8
O=C(NCc1ccccn1)Nc1ccc(Br)cc1 | -10.5
CC(C)c1ccc(N(C)C(=O)Cc2c(C(=O)O)n(C)c3ccccc23)cc1 | -2.94
N#CCc1c(C#N)c(N)nc(N2CCN(C=O)CC2)c1C#N | 2.81
Cc1[nH]c(C)c(S(=O)(=O)Nc2ccccc2Cl)c1C(=O)N1CCCC1 | -4.19
Cc1ccc(N(C)S(=O)(=O)c2cccc(C(=O)NNC(=O)c3ccncc3)c2)cc1 | 38.7
COc1ccc([C@@H]2CC(=O)c3c(O)cc(O[C@@H]4OC(CO[C@@H]5OC(C)[C@H](O)[C@@H](O)[C@H]5O)[C@@H](O)[C@H](O)[C@H]4O)cc3O2)cc1O (stereo partly specified) | 2.5
CSC(=Nc1ccccc1)c1c(O)n(C)c(=O)n(C)c1=O | 56.9
CN=C(SCc1ccccc1)c1c(O)n(C)c(=O)n(C)c1=O | 11.6
CCOC(=O)C1C(=O)CC(=O)CC1CC(C)SCC (stereo unspecified) | -2.43
Cc1ccc(S(=O)(=O)N2CCN(C(=O)CCOc3cc(C)ccc3C)CC2)cc1 | 39.6
N#C/C(=C\Nc1ccc(F)c(Cl)c1)C(=O)C1CC1 | -9.33
C[C@@H](C(=O)Nc1ccc(SC(F)F)cc1)N1C(=O)C2CCCCC2C1=O (stereo partly specified) | -9.99
CCOC(=O)/C=C1\Nc2ccccc2SC1=O | 19.5

Structure (SMILES) | inhibition [%]
Cc1ccc(CNC(=O)C2(C)Oc3ccccc3NC2=O)cc1 (stereo unspecified) | -3.05
COC(=O)C1CCN(S(=O)(=O)c2c(C)n(C)c(=O)n(C)c2=O)CC1 | -0.96
CCNc1nc2ccccc2[nH]1 | 11.9
O=C(Nc1ccccc1Oc1cccnc1)C1CCCN(Cc2cccc(Cl)c2)C1 (stereo unspecified) | 16.5
CC(C)(C)c1ccc(/C=C2/SC(N3CCCC3)=NC2=O)cc1 | 73.6
Cc1ccc(/C=C2\SC(N3CCCCC3)=NC2=O)cc1 | 77.7
O=C(NC1CC2CCCC(C1)N2Cc1ccccc1)C1CCCCC1 (stereo unspecified) | -4.43
CCCCCCSc1ccc(-c2nc3ccc(C)cn3c2NCc2ccccc2)cc1OC | 8.88
O=C(COc1ccccc1)NCC(=O)N/N=C/c1ccccc1 | 12.4
COc1ccc(-c2csc(C3=C(O)CN(CCCN4CCCC4=O)C3=N)n2)cc1OC | 2.8
O=c1oc2ccccc2nc1/C=C(\O)c1ccccc1 | 77.3
Cc1ccc2oc(=O)c(/C=C(\O)c3sc(C)nc3C)nc2c1 | 2.53
Cc1ccc2oc(=O)c(/C=C(\O)c3cccs3)nc2c1 | -10.4
Cc1ccc2oc(=O)c(/C=C(\O)c3ccco3)nc2c1 | -4.98
Cc1ccc2oc(=O)c(/C=C(\O)c3ccccc3)nc2c1 | 4.41
Cc1ccc(/C(O)=C/c2nc3cc(C)ccc3oc2=O)cc1 | 18.1
CC(C(=O)c1ccccc1)[n+]1cccc(C(N)=O)c1 (stereo unspecified) | -11.2
Cc1cc(=O)[nH]c(SCC(=O)Nc2ccc(S(=O)(=O)N3CCOCC3)cc2)n1 | -13.9
CN(c1ccc(C(=O)NC2CCCC2)cc1)S(=O)(=O)c1ccccc1 | 9.33
